PubChem BioAssay AID1159580 (chemical genetic matrix, 2015)
About 2,000 (36%) of roughly 5,500 compounds were called active. About 18% were inconclusive and are not listed. Cut-off read from the data, not from the text of the source: active = normalized growth mostly below about 0.91 (no sharp cut-off); inconclusive = no clear call, values can overlap the other calls; inactive = mostly above about 0.92. Some of the results follow.

Assay: chemical genetic growth profiling, strain panel (AID 1159580);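 note: tested at 20 µM; growth read once vehicle control cultures reached saturation at 30 °C; 1 = growth at the plate median or of vehicle wells; lower values mean less growth of the strain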
Settings: growth OD

Measured: normalized growth

C[C@@H]1CC[C@@]2(OC1)OC1C(O)C3C4CC[C@H]5C[C@H](O[C@@H]6O[C@H](CO)[C@H](O[C@@H]7O[C@H](CO)[C@@H](O)[C@H](O[C@@H]8OC[C@@H](O)[C@H](O)[C@H]8O)[C@H]7O[C@@H]7O[C@H](CO)[C@H](O)[C@H](O[C@@H]8O[C@H](CO)[C@@H](O)[C@H](O)[C@H]8O)[C@H]7O)[C@H](O)[C@H]6O)[C@H](O)C[C@]5(C)C4CC[C@]3(C)C1[C@@H]2C (stereo partly specified)
inactive: S. cerevisiae deletion strains, locus YKL160W, strain elf1, active compounds read low 1.01 | S. cerevisiae deletion strains, locus YKR026C, strain gcn3, active compounds read low 1.03 | S. cerevisiae deletion strains, locus YKR091W, strain srl3, active compounds read low 1.02 | S. cerevisiae deletion strains, locus YLL001W, strain dnm1, active compounds read low 0.962 | S. cerevisiae deletion strains, locus YLL026W, active compounds read low 1.01 | S. cerevisiae deletion strains, locus YLL041C, strain sdh2, active compounds read low 1.02 | S. cerevisiae deletion strains, locus YLR027C, strain aat2, active compounds read low 1.01 | S. cerevisiae deletion strains, locus YLR221C, strain rsa3, active compounds read low 0.926 | S. cerevisiae deletion strains, locus YLR258W, strain gsy2, active compounds read low 1.02 | S. cerevisiae deletion strains, locus YLR320W, strain mms22, active compounds read low 0.985 | S. cerevisiae deletion strains, locus YLR342W, strain FKS1, active compounds read low 0.991 | S. cerevisiae deletion strains, locus YLR357W, strain rsc2, active compounds read low 0.875 | S. cerevisiae deletion strains, locus YLR370C, strain arc18, active compounds read low 1.02 | S. cerevisiae deletion strains, locus YLR384C, strain iki3, active compounds read low 1.04 | S. cerevisiae deletion strains, locus YML120C, strain ndi1, active compounds read low 0.925 | S. cerevisiae deletion strains, locus YMR058W, strain fet3, active compounds read low 1.01 | S. cerevisiae deletion strains, locus YMR125W, strain sto1, active compounds read low 1.03 | S. cerevisiae deletion strains, locus YMR129W, active compounds read low 1.03 | S. cerevisiae deletion strains, locus YMR205C, strain PFK2, active compounds read low 0.977 | S. cerevisiae deletion strains, locus YNL071W, strain lat1, active compounds read low 1.03 | S. cerevisiae deletion strains, locus YNL209W, strain ssb2, active compounds read low 1.03 | S. cerevisiae deletion strains, locus YNL248C, strain rpa49, active compounds read low 1.02 | S. cerevisiae deletion strains, locus YNL322C, strain KRE1 (second series), active compounds read low 1.04 | S. cerevisiae deletion strains, locus YNR049C, strain mso1, active compounds read low 1.03 | S. cerevisiae deletion strains, locus YOR001W, strain rrp6, active compounds read low 0.939 | S. cerevisiae deletion strains, locus YOR070C, strain gyp1, active compounds read low 1.02 | S. cerevisiae deletion strains, locus YOR080W, strain dia2, active compounds read low 1.04 | S. cerevisiae deletion strains, locus YOR083W, strain WHI5, active compounds read low 0.974 | S. cerevisiae deletion strains, locus YOR106W, strain vam3, active compounds read low 0.919 | S. cerevisiae deletion strains, locus YOR265W, strain rbl2, active compounds read low 1.04 | S. cerevisiae deletion strains, locus YOR270C, strain vph1, active compounds read low 0.99 | S. cerevisiae deletion strains, locus YOR290C, strain snf2, active compounds read low 0.964 | S. cerevisiae deletion strains, locus YPL051W, strain arl3, active compounds read low 0.95 | S. cerevisiae deletion strains, locus YPL078C, strain atp4, active compounds read low 0.968 | S. cerevisiae deletion strains, locus YPL240C, strain hsp82, active compounds read low 1
active: S. cerevisiae deletion strains, locus YJR043C, strain POL32, active compounds read low 0.0654 | S. cerevisiae deletion strains, locus YJR066W, strain TOR1, active compounds read low -0.00057 | S. cerevisiae deletion strains, locus YKL009W, strain mrt4, active compounds read low 0.0811 | S. cerevisiae deletion strains, locus YKL068W, active compounds read low 0.0538 | S. cerevisiae deletion strains, locus YKL085W, strain MDH1 (second series), active compounds read low 0.0597 | S. cerevisiae deletion strains, locus YKL085W, strain MDH1, active compounds read low 0.0597 | S. cerevisiae deletion strains, locus YKR001C, strain vps1, active compounds read low 0.0628 | S. cerevisiae deletion strains, locus YLR039C, strain RIC1, active compounds read low 0.0908 | S. cerevisiae deletion strains, locus YLR058C, strain SHM2, active compounds read low 0.0509 | S. cerevisiae deletion strains, locus YLR102C, strain apc9, active compounds read low 0.0549 | S. cerevisiae deletion strains, locus YLR113W, strain HOG1, active compounds read low 0.124 | S. cerevisiae deletion strains, locus YLR262C, strain YPT6 (second series), active compounds read low 0.598 | S. cerevisiae deletion strains, locus YLR262C, strain YPT6, active compounds read low 0.112 | S. cerevisiae deletion strains, locus YLR268W, strain sec22, active compounds read low 0.0616 | S. cerevisiae deletion strains, locus YLR371W, strain rom2, active compounds read low 0.0571 | S. cerevisiae deletion strains, locus YLR418C, strain cdc73, active compounds read low 0.0973 | S. cerevisiae deletion strains, locus YML016C, strain PPZ1, active compounds read low 0.0492 | S. cerevisiae deletion strains, locus YML032C, strain rad52, active compounds read low 0.0633 | S. cerevisiae deletion strains, locus YML124C, strain tub3, active compounds read low 0.0557 | S. cerevisiae deletion strains, locus YMR078C, strain ctf18, active compounds read low 0.064 | S. cerevisiae deletion strains, locus YMR223W, strain ubp8, active compounds read low 0.0562 | S. cerevisiae deletion strains, locus YMR263W, strain SAP30, active compounds read low 0.055 | S. cerevisiae deletion strains, locus YMR307W, strain GAS1, active compounds read low 0.13 | S. cerevisiae deletion strains, locus YNL067W, strain RPL9B, active compounds read low 0.0474 | S. cerevisiae deletion strains, locus YNL153C, strain GIM3, active compounds read low 0.0551 | S. cerevisiae deletion strains, locus YNL183C, strain NPR1, active compounds read low -0.00129 | S. cerevisiae deletion strains, locus YNL233W, strain BNI4, active compounds read low 0.0568 | S. cerevisiae deletion strains, locus YNL250W, strain rad50, active compounds read low 0.0602 | S. cerevisiae deletion strains, locus YNL271C, strain bni1, active compounds read low 0.0573 | S. cerevisiae deletion strains, locus YNL298W, strain CLA4, active compounds read low 0.0588 | S. cerevisiae deletion strains, locus YNL307C, strain MCK1, active compounds read low 0.063 | S. cerevisiae deletion strains, locus YNR052C, strain pop2, active compounds read low 0.0596 | S. cerevisiae deletion strains, locus YOL006C, strain TOP1, active compounds read low 0.131 | S. cerevisiae deletion strains, locus YOL012C, strain htz1 0.172 | S. cerevisiae deletion strains, locus YOL147C, strain pex11, active compounds read low 0.0607 | S. cerevisiae deletion strains, locus YOR061W, strain CKA2, active compounds read low 0.0464 | S. cerevisiae deletion strains, locus YOR069W, strain VPS5, active compounds read low 0.05 | S. cerevisiae deletion strains, locus YOR136W, strain idh2, active compounds read low 0.0668 | S. cerevisiae deletion strains, locus YOR144C, strain elg1, active compounds read low 0.0588 | S. cerevisiae deletion strains, locus YOR184W, strain ser1, active compounds read low 0.0693 | S. cerevisiae deletion strains, locus YOR231W, strain MKK1, active compounds read low 0.0965 | S. cerevisiae deletion strains, locus YOR316C, strain cot1, active compounds read low 0.0539 | S. cerevisiae deletion strains, locus YPL106C, strain sse1, active compounds read low 0.671 | S. cerevisiae deletion strains, locus YPL241C, strain CIN2, active compounds read low 0.0482 | S. cerevisiae deletion strains, locus YPL256C, strain CLN2, active compounds read low 0.109 | S. cerevisiae deletion strains, locus YPR119W, strain clb2, active compounds read low 0.0604 | S. cerevisiae deletion strains, locus YPR141C, strain kar3, active compounds read low 0.0605 | S. cerevisiae deletion strains, locus YPR163C, strain tif3, active compounds read low 0.0646 | S. cerevisiae deletion strains, locus YPR167C, strain met16, active compounds read low 0.0578 | S. cerevisiae deletion strains, strain wtn01, active compounds read low 0.0611 | S. cerevisiae strains, strain wild type, active compounds read low 0.0496
